Reference: ChEMBL document CHEMBL3988442, “University of Dundee, Small-Polar-MMV Screening Library” (2021)
For some assays here: Results with a measured potency or affinity are listed apart.

How the values were obtained:
Set-up in all cases: scale not given: direction of the effect not stated beside the values
[1] = biological target: Protein translocase subunit SecA (Escherichia coli (strain K12)) (UniProt P10408); assay: Assay to Identify E. coli SecA ATPase Inhibitors; type: functional; settings: 30 µM
[2] = biological target: T1, Ubiquitin-activating enzyme e1, putative (Leishmania donovani (strain BPK282A1)) (UniProt E9BSI1); assay: Leishmania donovani Ubiquitin Activating Enzyme (LdE1); type: functional; settings: 30 µM
T1 sequence (whole entry): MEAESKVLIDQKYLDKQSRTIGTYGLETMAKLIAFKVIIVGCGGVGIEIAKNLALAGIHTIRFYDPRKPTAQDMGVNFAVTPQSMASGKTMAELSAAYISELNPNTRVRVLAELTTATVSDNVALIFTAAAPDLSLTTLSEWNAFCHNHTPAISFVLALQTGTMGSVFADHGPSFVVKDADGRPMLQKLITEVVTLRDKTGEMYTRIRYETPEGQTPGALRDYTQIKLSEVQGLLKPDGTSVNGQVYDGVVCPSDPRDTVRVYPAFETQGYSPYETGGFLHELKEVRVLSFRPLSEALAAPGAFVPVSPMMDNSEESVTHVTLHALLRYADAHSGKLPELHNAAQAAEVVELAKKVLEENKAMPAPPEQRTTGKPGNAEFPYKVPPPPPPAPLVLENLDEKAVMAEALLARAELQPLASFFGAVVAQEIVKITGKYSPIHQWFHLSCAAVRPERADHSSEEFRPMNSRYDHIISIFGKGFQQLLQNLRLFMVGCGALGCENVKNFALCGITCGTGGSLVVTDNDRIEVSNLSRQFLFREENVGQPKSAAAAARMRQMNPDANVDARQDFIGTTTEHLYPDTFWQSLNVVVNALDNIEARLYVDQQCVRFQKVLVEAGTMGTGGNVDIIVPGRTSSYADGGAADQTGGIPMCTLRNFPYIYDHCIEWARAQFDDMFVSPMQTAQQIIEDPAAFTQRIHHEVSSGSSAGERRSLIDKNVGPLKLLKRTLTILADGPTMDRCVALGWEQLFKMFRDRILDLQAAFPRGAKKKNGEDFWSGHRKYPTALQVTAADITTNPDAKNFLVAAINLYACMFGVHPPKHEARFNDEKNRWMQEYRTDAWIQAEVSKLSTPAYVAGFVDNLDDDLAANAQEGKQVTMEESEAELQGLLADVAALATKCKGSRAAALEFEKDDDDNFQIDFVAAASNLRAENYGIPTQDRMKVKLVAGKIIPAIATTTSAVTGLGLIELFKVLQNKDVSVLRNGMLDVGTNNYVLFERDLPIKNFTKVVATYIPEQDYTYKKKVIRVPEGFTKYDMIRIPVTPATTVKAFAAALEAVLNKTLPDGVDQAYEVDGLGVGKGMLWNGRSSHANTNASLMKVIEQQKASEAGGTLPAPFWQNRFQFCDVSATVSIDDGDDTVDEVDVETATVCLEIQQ

[3] = biological target: Sialic acid-binding Ig-like lectin 9 (Homo sapiens) (UniProt Q9Y336); assay: Hs-Siglec9 ALPHAscreen SOP 20170721; settings: 10 µM
Trypanosoma cruzi = assay: Trypanosoma cruzi phosphomannomutase and mannose-1-phosphate guanylyltransferase assay; type: functional; settings: 10 µM
[4] = biological target: T2, Arginase-2, mitochondrial (Homo sapiens) (UniProt P78540); assay: in vitro enzyme assay to detect the production of urea directly proportional to the activity of Arginase II; type: functional; settings: 33.3 µM; also: in the data most compounds retested in dose-response had high values
T2 sequence (whole entry): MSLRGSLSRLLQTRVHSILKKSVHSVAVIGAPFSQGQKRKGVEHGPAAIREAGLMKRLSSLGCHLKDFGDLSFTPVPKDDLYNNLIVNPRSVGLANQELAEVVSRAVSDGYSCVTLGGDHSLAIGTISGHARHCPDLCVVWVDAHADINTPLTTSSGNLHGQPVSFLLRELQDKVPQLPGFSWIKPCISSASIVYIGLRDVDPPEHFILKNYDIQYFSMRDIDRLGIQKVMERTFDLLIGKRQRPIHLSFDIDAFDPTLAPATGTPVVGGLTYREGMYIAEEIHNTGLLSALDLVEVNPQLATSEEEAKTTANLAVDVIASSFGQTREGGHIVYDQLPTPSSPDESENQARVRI

[5] = biological target: T3, Proteasome subunit beta (Trypanosoma cruzi) (UniProt O96673); assay: Trypanosoma cruzi proteasome chymotrypsin-like activity (TcProtChymo) assay.; also: in the data most compounds retested in dose-response had high values; type: functional; settings: 9.37 µM
T3 sequence (whole entry): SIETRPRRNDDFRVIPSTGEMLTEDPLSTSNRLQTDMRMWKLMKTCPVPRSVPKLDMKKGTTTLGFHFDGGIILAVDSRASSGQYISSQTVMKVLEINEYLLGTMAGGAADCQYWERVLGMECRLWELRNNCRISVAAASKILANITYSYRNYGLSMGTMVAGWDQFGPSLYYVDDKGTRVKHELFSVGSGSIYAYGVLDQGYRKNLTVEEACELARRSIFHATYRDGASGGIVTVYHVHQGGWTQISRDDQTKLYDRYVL

Homo sapiens = species on record: Homo sapiens; assay: To identify inhibition of the IFN signalling (Jak-Stat) pathway via expression of an eGFP reporter gene under the control of an IFN-stimulated response element (ISRE) containing MxA promoter.; type: functional; settings: 30 µM
[6] = biological target: T4, Tyrosyl-tRNA synthetase, putative (Trypanosoma cruzi (strain CL Brener)) (UniProt Q4DSP6); assay: Trypanosoma cruzi tyrosyl tRNA synthetase (TcYRS) _High Tyrosine SOP; type: functional; settings: 30 µM; also: in the data most compounds retested in dose-response had high values
T4 sequence (whole entry): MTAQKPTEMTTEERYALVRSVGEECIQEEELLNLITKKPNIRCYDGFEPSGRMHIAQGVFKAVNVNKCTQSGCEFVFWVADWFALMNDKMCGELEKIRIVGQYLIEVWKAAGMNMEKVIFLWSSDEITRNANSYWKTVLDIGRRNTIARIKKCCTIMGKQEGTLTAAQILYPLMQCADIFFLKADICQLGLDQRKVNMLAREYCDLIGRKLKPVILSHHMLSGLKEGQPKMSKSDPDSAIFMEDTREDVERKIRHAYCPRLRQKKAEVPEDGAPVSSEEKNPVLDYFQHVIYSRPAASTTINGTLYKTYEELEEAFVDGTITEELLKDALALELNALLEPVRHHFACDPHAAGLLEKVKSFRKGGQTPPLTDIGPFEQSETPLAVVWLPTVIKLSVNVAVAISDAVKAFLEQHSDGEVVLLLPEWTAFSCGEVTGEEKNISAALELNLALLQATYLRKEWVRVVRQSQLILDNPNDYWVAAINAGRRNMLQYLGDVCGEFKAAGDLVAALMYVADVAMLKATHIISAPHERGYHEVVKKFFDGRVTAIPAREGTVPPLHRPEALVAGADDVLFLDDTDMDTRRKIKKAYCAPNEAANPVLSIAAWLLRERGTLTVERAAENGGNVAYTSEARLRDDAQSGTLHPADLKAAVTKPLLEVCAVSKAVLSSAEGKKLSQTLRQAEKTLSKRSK

[7] = biological target: T4, Tyrosyl-tRNA synthetase, putative (Trypanosoma cruzi (strain CL Brener)); assay: Trypanosoma cruzi tyrosyl tRNA synthetase (TcYRS) SOP; type: functional; settings: 30 µM
[8] = biological target: Chromo domain-containing protein 1 (Saccharomyces cerevisiae (strain ATCC 204508 / S288c) (Baker's yeast)) (UniProt P32657); assay: ScCHD-1 Enzyme Inhibition Assay; type: functional; settings: 30 µM; also: in the data most compounds retested in dose-response had high values
Sequence of Chromo domain-containing protein 1 (Saccharomyces cerevisiae (strain ATCC 204508 / S288c) (Baker's yeast)) (P32657 whole entry, the tested form may be a part): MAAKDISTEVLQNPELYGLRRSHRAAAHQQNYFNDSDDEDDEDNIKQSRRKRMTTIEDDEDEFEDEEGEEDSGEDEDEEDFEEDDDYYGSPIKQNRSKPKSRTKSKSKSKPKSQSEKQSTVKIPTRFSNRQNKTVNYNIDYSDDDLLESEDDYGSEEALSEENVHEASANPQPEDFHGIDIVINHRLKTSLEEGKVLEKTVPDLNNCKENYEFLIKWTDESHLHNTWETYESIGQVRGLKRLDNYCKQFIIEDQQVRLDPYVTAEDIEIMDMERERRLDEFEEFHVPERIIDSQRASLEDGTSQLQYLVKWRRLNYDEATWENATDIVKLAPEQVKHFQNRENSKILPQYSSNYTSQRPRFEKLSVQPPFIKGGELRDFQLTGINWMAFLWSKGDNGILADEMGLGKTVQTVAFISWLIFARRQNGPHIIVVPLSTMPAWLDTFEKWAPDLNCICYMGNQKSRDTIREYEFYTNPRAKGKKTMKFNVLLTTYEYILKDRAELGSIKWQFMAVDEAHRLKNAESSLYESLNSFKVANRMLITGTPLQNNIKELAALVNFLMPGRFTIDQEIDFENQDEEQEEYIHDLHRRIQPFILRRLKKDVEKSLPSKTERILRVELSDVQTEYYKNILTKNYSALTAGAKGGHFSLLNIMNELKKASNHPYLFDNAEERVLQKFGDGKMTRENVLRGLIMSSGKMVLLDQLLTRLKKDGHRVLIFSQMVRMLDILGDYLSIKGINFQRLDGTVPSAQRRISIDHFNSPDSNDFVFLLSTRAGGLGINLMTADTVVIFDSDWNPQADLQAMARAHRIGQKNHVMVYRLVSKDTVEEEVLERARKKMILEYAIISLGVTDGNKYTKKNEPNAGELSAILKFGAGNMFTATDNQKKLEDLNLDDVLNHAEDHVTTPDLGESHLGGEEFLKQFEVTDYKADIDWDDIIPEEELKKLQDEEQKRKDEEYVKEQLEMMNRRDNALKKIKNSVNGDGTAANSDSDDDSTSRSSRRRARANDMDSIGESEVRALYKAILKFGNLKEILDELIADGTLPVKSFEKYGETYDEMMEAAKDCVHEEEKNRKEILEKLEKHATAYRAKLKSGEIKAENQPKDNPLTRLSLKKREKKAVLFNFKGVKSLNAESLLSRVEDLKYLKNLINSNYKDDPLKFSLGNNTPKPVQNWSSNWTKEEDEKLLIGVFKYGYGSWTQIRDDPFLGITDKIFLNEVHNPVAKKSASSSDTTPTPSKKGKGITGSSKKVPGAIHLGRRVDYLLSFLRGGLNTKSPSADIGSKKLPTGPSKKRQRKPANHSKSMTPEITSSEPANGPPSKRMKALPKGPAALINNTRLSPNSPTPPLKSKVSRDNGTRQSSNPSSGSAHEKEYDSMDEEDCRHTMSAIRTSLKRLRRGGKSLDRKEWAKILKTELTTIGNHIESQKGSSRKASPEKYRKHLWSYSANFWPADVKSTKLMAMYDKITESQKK

Sequence of Protein translocase subunit SecA (Escherichia coli (strain K12)) (P10408 whole entry): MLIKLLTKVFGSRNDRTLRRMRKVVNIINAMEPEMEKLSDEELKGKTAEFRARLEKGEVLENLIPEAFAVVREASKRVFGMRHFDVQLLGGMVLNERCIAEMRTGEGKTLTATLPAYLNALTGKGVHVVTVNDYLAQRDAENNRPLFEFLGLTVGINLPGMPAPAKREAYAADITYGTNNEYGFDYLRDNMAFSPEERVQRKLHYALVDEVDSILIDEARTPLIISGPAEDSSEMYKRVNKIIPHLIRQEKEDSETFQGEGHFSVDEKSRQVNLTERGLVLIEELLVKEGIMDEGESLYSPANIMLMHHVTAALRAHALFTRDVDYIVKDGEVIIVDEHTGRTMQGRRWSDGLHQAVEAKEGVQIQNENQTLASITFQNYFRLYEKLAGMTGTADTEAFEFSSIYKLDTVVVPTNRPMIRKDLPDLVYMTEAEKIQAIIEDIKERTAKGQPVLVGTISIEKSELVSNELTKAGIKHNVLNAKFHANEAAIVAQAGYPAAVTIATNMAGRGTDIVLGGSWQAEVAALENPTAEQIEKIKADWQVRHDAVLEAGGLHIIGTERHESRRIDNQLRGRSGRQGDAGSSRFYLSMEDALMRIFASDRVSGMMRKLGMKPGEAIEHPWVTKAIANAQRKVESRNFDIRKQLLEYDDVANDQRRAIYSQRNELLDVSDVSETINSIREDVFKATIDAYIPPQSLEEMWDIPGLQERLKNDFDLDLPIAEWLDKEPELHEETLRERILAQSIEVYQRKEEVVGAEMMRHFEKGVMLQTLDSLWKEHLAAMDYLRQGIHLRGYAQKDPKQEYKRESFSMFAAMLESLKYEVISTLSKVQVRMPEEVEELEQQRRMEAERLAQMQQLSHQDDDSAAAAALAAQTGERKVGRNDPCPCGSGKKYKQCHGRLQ
Sequence of Sialic acid-binding Ig-like lectin 9 (Homo sapiens) (Q9Y336 whole entry): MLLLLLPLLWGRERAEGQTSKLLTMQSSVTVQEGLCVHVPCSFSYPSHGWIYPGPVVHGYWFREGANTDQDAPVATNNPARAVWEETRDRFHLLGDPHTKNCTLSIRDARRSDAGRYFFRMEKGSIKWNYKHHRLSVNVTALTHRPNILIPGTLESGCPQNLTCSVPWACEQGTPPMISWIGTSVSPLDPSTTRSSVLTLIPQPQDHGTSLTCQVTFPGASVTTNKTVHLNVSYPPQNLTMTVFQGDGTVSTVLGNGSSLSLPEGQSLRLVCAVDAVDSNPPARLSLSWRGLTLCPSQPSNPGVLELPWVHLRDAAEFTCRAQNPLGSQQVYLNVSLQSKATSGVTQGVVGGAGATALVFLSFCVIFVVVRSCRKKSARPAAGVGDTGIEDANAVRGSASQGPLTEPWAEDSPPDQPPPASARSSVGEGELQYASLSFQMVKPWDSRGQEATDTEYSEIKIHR

Compound	Percent Effect [1] [%]	Percent Effect [2] [%]	Percent Effect [3] [%]	Percent Effect (Trypanosoma cruzi) [%]	Percent Effect [4] [%]	Percent Effect [5] [%]	Percent Effect (Homo sapiens) [%]	Percent Effect [6] [%]	Percent Effect [7] [%]	Percent Effect [8] [%]
CCn1ccnc1CN1CCC(CCC(=O)Nc2ccccc2Cl)CC1	-1.09	5.41	7.23	6.89	12.2	-1.37	10.8	1.6	7.32	83.4
CCn1cc(NC(=O)CCc2ccc3c(c2)OCCCO3)cn1	-5.48	15.6	6.08	4.85	-6.35	2.28	0.692	6.86	23.5	-12.8
Cc1ccccc1N1CCN(C(=O)c2ccc[nH]2)C(C)C1 (stereo not given)	-7.84	2.7	33.4	5.92	-2.45	9.25	27.5	1.6	9.76	-1.74
COc1ncc(C2(O)CCN(Cc3c(F)cccc3F)CC2)c(OC)n1	-3.32	9.33	-4.97	1.97	-4.87	13.3	15.3	2.12	0	-21.1
Cc1noc(C(C)C)c1C(=O)NCCCOC(C)C	0.204	2.6	15.3	0.373	-2.25	6.67	-3.84	0.98	9.41	-6.89
COc1ncccc1CNC(=O)NCCNC(=O)c1ccco1	-2.62	13.3	-3.85	6.83	1.33	16	18.4	4.74	12.8	-6.18
COc1ccc(C2CC(=O)Nc3c2nc2n3CCCC2)cc1O (stereo not given)	-3.09	2.7	6.46	-2.04	7.34	22.6	23.4	1.6	14.6	-3.18
CC(C)(C)c1n[nH]c(C2CN(C(=O)CCc3cscn3)CCO2)n1 (stereo not given)	-2.17	7.69	15.8	4.41	5.33	0.597	6.37	3.35	13.2	-1.16
CS(=O)(=O)N1CCC2(CC1)CC(CC(=O)NC1CC1)c1ccccc12 (stereo not given)	-4.87	9.09	1.58	2.04	-3.24	15.4	-6.07	4.74	10.3	0.815
O=C1C(NCc2nnc3n2CCCC3)CCCN1c1cccc(F)c1 (stereo not given)	0.699	10.3	-12.3	-1.6	6.56	16.8	19.1	10.1	13.2	-2.66
COCC(C)N(C)C(=O)c1nc(S(C)(=O)=O)n2ccccc12 (stereo not given)	-8.81	2.56	-5.8	-2.35	-2.05	-0.256	24.6	5.26	8.43	-0.536
CC(C)c1nc(C2CCCN(Cc3nnc(C4CC4)o3)C2)no1 (stereo not given)	3.18	-2.67	5.21	0	4.88	0.933	4.85	-1.58	-2.56	-1.26
O=C(NCC1CC1)[C@H]1C[C@H]2OCC[C@H]2N(Cc2ccsc2)C1	-6.05	-3.9	-0.139	-1.85	-6.07	2.38	-7.12	-2.63	0	-0.205
COc1ncccc1C(=O)N1CCn2c(COCC3CC3)cnc2C1C (stereo not given)	-3.37	3.9	-3.01	1.07	-1.62	8.21	-16	4.74	7.69	1.11
CN(C)CC1CN(Cc2ccc3c(c2)OCO3)Cc2nccn2C1 (stereo not given)	-10.1	-42.9	7.99	0.682	-3.64	5.56	12.4	0.526	0	-1.33
CC(=O)N1CCCn2nc(CNS(=O)(=O)N3CCCCCC3)cc2C1	-5.72	0	0.997	-2.81	1.75	11.6	4.54	2.66	9.76	2.81
CCc1nnc2n1CCN(Cc1nc(-c3ccoc3)no1)C2	-4.35	5.13	5.33	4.22	1.64	9.47	-10.4	12	22.9	-4.51
CCc1nc(CN2CCCN(C(=O)COCC3CC3)CC2)cs1	-1.44	12.8	-6.97	-0.282	0.82	9.64	6.06	11	22.9	-6.08
CCCN(C(=O)COC)c1nc2c(s1)CCc1c-2cnn1C	6.68	52	21	-3.16	23.9	2.79	17.9	-13.8	-15	-18.2
OC(COc1ccccc1)CN1CCc2c(ncn2C2CC2)C1 (stereo not given)	-6.24	8	5.27	-6.02	-1.77	3.65	15.6	5.79	7.69	-12.1
CCc1nc(CN(C)C2CCN(CCc3ccccn3)C2)no1 (stereo not given)	-0.239	21.3	-5.99	4.02	-3.55	22.8	12.5	6.84	15.4	-14.1
COc1ccc(CNCC2CCN(CC(C)O)CC2)c2ccccc12 (stereo not given)	-1.39	-10.3	5.63	5.73	6.97	0.939	31.9	4.31	18.1	-4.71
O=C(NCC1CC1)C1CCC2(CCN(C(=O)c3ccccn3)CC2)O1 (stereo not given)	-3.07	1.3	-0.0517	-2.44	2.74	-2.66	9.93	-4.83	-10	-4.71
